In PubChem BioAssay (Tox21):
Results filed as inconclusive are left out. A number with no mark means an inactive call. The call rests on the fitted dose curve; in most records, active means well fitted cell-killing curve with a large enough effect in the repeat runs; inconclusive means weak or mixed curves; inactive means no such curve, though single readings can be large or run the other way.

test: qHTS assay to identify small molecule agonists of the peroxisome proliferator-activated receptor delta (PPARd) signaling pathway - cell viability counter screen (AID 743211); conditions: PPARd-bla HEK293H viability, CellTiter-Glo luminescence, 17 h; series mostly up to 62.6 µM; activity change, negative = cytotoxicity: at the top concentration; further: nearly all actives have a fitted effect of over 55% in size
From the text: U.S. Tox21 Program National Center for Advancing Translational Sciences [NCATS] NIH Chemical Genomics Center [NCGC] U.S. Environmental Protection Agency [EPA] National Institutes of Environmental Health Sciences [NIEHS] National Toxicology Program [NTP] U.S. Food and Drug Administration [FDA] Tox21 Assay Overview: The peroxisome proliferator-activated receptors (PPARs) are lipid-activated transcription factors of the nuclear receptor superfamily with three distinct subtypes namely PPAR alpha, PPAR delta (PPARd) and PPAR gamma. All these subtypes heterodimerizes with Retinoid X receptor (RXR) and have different physiological functions. […] To identify the compounds that activate PPAR-delta signaling, GeneBLAzer PPAR delta UAS-bla HEK293H cell line (Invitrogen, Carlsbad, CA, USA) containing a beta-lactamase reporter gene under the control of an Upstream Activator Sequence (UAS) was used to screen the Tox21 compound library. The cytotoxicity of the Tox21 compound library against the PPARd-bla cell line was tested in parallel by measuring the cell viability using CellTiter-Glo assay (Promega, Madison, WI) in the same wells.
Tox21 Assay Protocol Summary: PPARd-bla cells were dispensed at 3000 cells/6uL/well in 1536-well black wall/clear bottom plates using a Multidrop Combi (Thermo Fisher Scientific, Waltham, MA) dispenser. After the assay plates were incubated at 37 C and 5% CO2 for 5 h, 23 nL of compounds dissolved in DMSO, positive controls or DMSO only was transferred to the assay plate by a Pintool station (Kalypsys, San Diego, CA). The assay plates were incubated at 37C for 17 h. After 1 uL of LiveBLAzerTM B/G FRET substrate was added using a Bioraptr Flying Reagent Dispenser (FRD) workstation (Beckman Coulter, Indianapolis, IN, USA), the plates were incubated at room temperature for 2 h, and fluorescence intensity was measured by an Envision plate reader (PerkinElmer, Shelton, CT). For cell viability readout that measures cytotoxicity, 3 ul/well of CellTiter-Glo reagent was added into the assay plates using a Bioraptr FRD. After 30 min incubation at room temperature, the luminescence intensity in the plates was measured using a ViewLux plate reader (PerkinElmer).
On the % scale 0 is the no-effect control and ±100 the full control effect.

Structure (SMILES)	activity change, negative = cytotoxicity
C[Si](C)(C)C	8.25%
CC(C)C[C@H](NC(=O)CNC(=O)[C@H](Cc1ccc(O)cc1)NC(=O)[C@H](CO)NC(=O)[C@H](Cc1c[nH]c2ccccc12)NC(=O)[C@H](Cc1cnc[nH]1)NC(=O)[C@@H]1CCC(=O)N1)C(=O)N[C@@H](CCCN=C(N)N)C(=O)N1CCC[C@H]1C(=O)NCC(N)=O (stereo in doubt)	2.14%
Nc1ncnc(Nc2ccccc2)n1	9.31%
O=C(CCN1CCN(CCO)CC1)N1c2ccccc2Sc2ccc(C(F)(F)F)cc21	1.72%
CCOc1cc(NC(C)=O)ccc1C(=O)OC	2.46%
O=S(=O)(O)CCN1CCN(CCO)CC1	-0.266%
CN(C)c1ccc(C=O)cc1	5.11%
COc1ccc2c(c1OC)C(=O)O[C@@H]2[C@H]1c2c(cc3c(c2OC)OCO3)CCN1C	1.03%
C=Cc1ccccn1	-4.04% [at 81.1 µM]
C=C(C)C1CCC(C)(O)CC1 (stereo not given)	-1.17%
CCCCCCCCCC(C)=O	0.113% [at 81.1 µM]
CCCCCCCC/C=C\CCCCCCCC(=O)OCCCC	0.321% [at 29.1 µM]
O=C1CC(c2ccc(Cl)cc2)CC(=O)N1	5.34%
O=C(O)C(=O)Cc1ccccc1	0.396%
C=C1CC/C=C(\C)CC[C@@H]2[C@@H]1CC2(C)C	0.427%
CC(S)C(=O)NCC(=O)O (stereo not given)	9.94%
Cc1cccc(C)c1NC(=O)c1ccccc1C(=O)O	1.5%
Cc1[nH]cnc1-c1ccc(Cl)cc1	4.46%
Cc1cccc(OCC(O)CNC(C)(C)C)c1C (stereo not given)	-10.3%
O=S(O)(O)=S	0.0962% [at 5.95 µM]

Structure (SMILES)	activity change, negative = cytotoxicity
C=C(C)C(=O)OCCOP(=O)(O)OCCOC(=O)C(=C)C	5.17%
CC(C)=O	-5.57%
C[C@H](N)[C@H](O)c1cccc(O)c1	-11.1%
CC(=C(CCOC(=O)C(C)C)SSC(CCOC(=O)C(C)C)=C(C)N(C=O)Cc1cnc(C)nc1N)N(C=O)Cc1cnc(C)nc1N	1.49%
Oc1ccccc1-c1nnco1	2.94%
O=C1O[C@@H]2[C@@H](O)[C@H](O)O[C@@H]2[C@H]1O	0.8%
CC(C)CCCC(C)(C)O	-2.64%
CCCC(=O)C(C)=O	12.2%
O=C(NCCc1c[nH]c2ccccc12)c1cccnc1	5.68%
OCCC(F)(F)C(F)(F)C(F)(F)C(F)(F)C(F)(F)C(F)(F)C(F)(F)C(F)(F)F	6.3%
CCC(C)(CCC(C)C)C(=O)O (stereo not given)	7.71%
C[C@@H]1O[C@@H](O[C@@H]2[C@@H](O)[C@H](OCCc3ccc(O)c(O)c3)O[C@H](CO[C@@H]3O[C@H](CO)[C@@H](O)[C@H](O)[C@H]3O)[C@H]2OC(=O)/C=C/c2ccc(O)c(O)c2)[C@H](O)[C@H](O)[C@H]1O	-4.55%
CC(N)C(=O)OC(C)(C)Cc1ccc(Cl)cc1 (stereo not given)	-19.4%
CC(COC(C)(C)C)OCCCO (stereo not given)	1.08%
CCOc1cc([N+](=O)[O-])c(OCC)cc1N1CCOCC1	5.4%
CC1(CO)CN(c2ccccc2)NC1=O (stereo not given)	-6%
CC(C)(C)c1cc(CCC(=O)NN)cc(C(C)(C)C)c1O	1.24%
CC/C=C\CC1=C(C)CCC1=O	1.16%
O=C1c2cccc3c2[C@H](CCC3)CN1[C@@H]1CN2CCC1CC2	-11.6%
Nc1nnc(-c2cccc(Cl)c2Cl)c(N)n1	10.6%
